Source: PubChem BioAssay (NCATS)
Records with an inconclusive call do not appear. Entries that show only a call come without a potency. Values without a mark were called inactive. Calls of active or inactive are those of the source. The call rests on the fitted dose curve; in most records, active means well fitted inhibition curve with a large enough effect; inconclusive means small, poorly fitted or top-dose-only effect; inactive means flat fitted curve, though single readings scatter.

These compounds were tested on HEK293T (assay: qHTS assay to identify novel small-molecules to repurpose for Merkel cell carcinoma treatment (AID 1296009; further: nearly all actives have a fitted effect of over 60% in size)). Details: MCC and control cell lines, CellTiter-Glo viability, 72 h; at 44.8 µM (top of the series).
In short: (§1)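 CellTiter-Glo luminescence after 72 hr compound exposure at 37 degree celsius gave cell viability. Libraries NPC and MIPE were run as 8- and 11-point dose responses; RLUs normalized to DMSO (negative) and no-cell (cytotoxicity) controls.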
With `CC(c1cc2ccccc2s1)N(O)C(N)=O` (centres undefined) the outcome was “inactive”. In the case of `OC(CCN1CCCCC1)(c1ccccc1)C1CC2C=CC1C2` (centres undefined), the outcome is reported as “inactive”. For `O=NN(CCCl)C(=O)NCCCl`, the outcome was “inactive; activator”. With `Cc1c(C)c2c(c(C)c1O)CCC(C)(COc1ccc(CC3SC(=O)NC3=O)cc1)O2` (centres undefined) the outcome was “inactive”. For `Cc1[nH]c(=O)c(C#N)cc1-c1ccncc1`, the outcome was “inactive”. With `N=c1nc(N2CCCCC2)cc(N)n1O` the outcome was “inactive”. `CC(C[N+](C)(C)C)OC(N)=O` (centres undefined) was tested, and the outcome was “inactive”. With `c1ccc([C@H]2CN3CCSC3=N2)cc1` the outcome was “inactive”. For `CCCCNc1cc(C(=O)O)cc(S(N)(=O)=O)c1Oc1ccccc1`, the outcome was “inactive”. With `CCN(CC)CCCC(C)Nc1ccnc2cc(Cl)ccc12` (centres undefined) the outcome was “inactive”. In the case of `CC(C=CC1=C(C)CCCC1(C)C)=CC=CC(C)=CC(=O)O`, the outcome is reported as “inactive”. For `Cc1cn[nH]c1`, the outcome was “inactive”. In the case of `COc1ccc([C@@H]2CC(=O)c3c(O)cc(O[C@@H]4O[C@H](CO[C@@H]5O[C@@H](C)[C@H](O)[C@@H](O)[C@@H]5O)[C@@H](O)[C@H](O)[C@@H]4O)cc3O2)cc1O`, the outcome is reported as “inactive”. With `CC(=O)Oc1ccccc1C(=O)O` the outcome was “inactive”. For `CCc1ccc(CCOc2ccc(CC3SC(=O)NC3=O)cc2)nc1` (centres undefined), the outcome was “inactive”. With `NC(=O)c1cnccn1` the outcome was “inactive”. In the case of `Cc1cnc(NC(=O)C2=C(O)c3ccccc3S(=O)(=O)N2C)s1`, the outcome is reported as “inactive”. In the case of `O=C1CCC(N2C(=O)c3ccccc3C2=O)C(=O)N1` (centres undefined), the outcome is reported as “inactive”.

The compounds below were run on MCC-13 in the same assay as above. Details: MCC and control cell lines, CellTiter-Glo viability, 72 h; series mostly up to 46 µM; activity change, negative = cytotoxicity: at the top concentration.
In short: as §1
`CC(c1cc2ccccc2s1)N(O)C(N)=O` (centres undefined) was tested, and the Potency was “inactive”. `Cc1ccnc(NS(=O)(=O)c2ccc(NC(=O)Nc3ccc(S(=O)(=O)Nc4nccc(C)n4)cc3)cc2)n1` was tested, and the “activity change, negative = cytotoxicity” value was -18.1%. For `CNC[C@H](O)c1cccc(O)c1`, the Potency was “inactive”. For `OC(CCN1CCCCC1)(c1ccccc1)C1CC2C=CC1C2` (centres undefined), the Potency was “inactive”. For `O=NN(CCCl)C(=O)NCCCl`, the Potency was “inactive”. In the case of `S=C(NCc1ccc2c(c1)OCO2)N1CCN(c2ncnc3c2oc2ccccc23)CC1`, the “activity change, negative = cytotoxicity” value is reported as -7.87% [at 92.7 µM]. `O=C(Nc1ccc(F)c(C(F)(F)F)c1)Nc1nnc(-c2ccncc2)s1` was tested, and the “activity change, negative = cytotoxicity” value was -2.62%. `Cc1c(C)c2c(c(C)c1O)CCC(C)(COc1ccc(CC3SC(=O)NC3=O)cc1)O2` (centres undefined) was tested, and the Potency was “inactive”. `NC(N)=NC(=O)c1nc(Cl)c(N)nc1N` was tested, and the Potency was “inactive”. With `COc1ccc(CCN2CCN(CCCc3ccccc3)CC2)cc1OC` the “activity change, negative = cytotoxicity” value was 5.84%. `O=c1n(CCCN2CCN(c3cccc(Cl)c3)CC2)nc2ccccn12` was tested, and the Potency was “inactive”. In the case of `Cc1[nH]c(=O)c(C#N)cc1-c1ccncc1`, the Potency is reported as “inactive”. With `N=c1nc(N2CCCCC2)cc(N)n1O` the Potency was “inactive”. With `CC(C[N+](C)(C)C)OC(N)=O` (centres undefined) the Potency was “inactive”. For `c1ccc([C@H]2CN3CCSC3=N2)cc1`, the Potency was “inactive”. For `CCCCNc1cc(C(=O)O)cc(S(N)(=O)=O)c1Oc1ccccc1`, the Potency was “inactive”. In the case of `CCN(CC)CCCC(C)Nc1ccnc2cc(Cl)ccc12` (centres undefined), the Potency is reported as “inactive”. `CC(C=CC1=C(C)CCCC1(C)C)=CC=CC(C)=CC(=O)O` was tested, and the Potency was “inactive”. In the case of `Cc1cn[nH]c1`, the “activity change, negative = cytotoxicity” value is reported as 14.6%. In the case of `CC(C)OC(=O)C1=CN(C(=O)c2ccc(F)c(F)c2)CC(C)(C)c2c1[nH]c1ccccc21`, the “activity change, negative = cytotoxicity” value is reported as -0.899%. With `CC(C)NCC(O)COc1ccc(COCCOC(C)C)cc1` (centres undefined) the Potency was “inactive”. With `COc1ccc([C@@H]2CC(=O)c3c(O)cc(O[C@@H]4O[C@H](CO[C@@H]5O[C@@H](C)[C@H](O)[C@@H](O)[C@@H]5O)[C@@H](O)[C@H](O)[C@@H]4O)cc3O2)cc1O` the Potency was “inactive”. `Cc1[nH]c(=O)c(C#N)cc1-c1ccc2nccn2c1` was tested, and the Potency was “inactive”. With `CCOC(=O)C1=C[C@]2(CC)CCCN3CCc4c(n1c1ccccc41)[C@@H]32` the Potency was “inactive”. `O=C1CCCC2=C1C(c1[nH]ncc1Cl)N=C(Nc1nc3ccccc3o1)N2` (centres undefined) was tested, and the “activity change, negative = cytotoxicity” value was -1.44%. With `CC(=O)Oc1ccccc1C(=O)O` the Potency was “inactive”. For `CCc1ccc(CCOc2ccc(CC3SC(=O)NC3=O)cc2)nc1` (centres undefined), the Potency was “inactive”. In the case of `NC(=O)c1cnccn1`, the Potency is reported as “inactive”. For `Cc1cnc(NC(=O)C2=C(O)c3ccccc3S(=O)(=O)N2C)s1`, the Potency was “inactive”. With `O=C1CCC(N2C(=O)c3ccccc3C2=O)C(=O)N1` (centres undefined) the Potency was “inactive”. `C[C@H](NC(=O)Cc1cc(F)cc(F)c1)C(=O)N[C@@H]1C(=O)N(C)c2ccccc2-c2ccccc21` was tested, and the “activity change, negative = cytotoxicity” value was 3.82%. For `COc1cc(F)c(F)c(Nc2ccc(I)cc2F)c1NS(=O)(=O)C1(C[C@H](O)CO)CC1`, the “activity change, negative = cytotoxicity” value was -5.32%. `Cc1cnc(Nc2ccc(OCCN3CCCC3)cc2)nc1Nc1cccc(S(=O)(=O)NC(C)(C)C)c1` was tested, and the “activity change, negative = cytotoxicity” value was 3.4%. `C[C@@H]1CN(Cc2ccc(F)cc2)[C@@H](C)CN1C(=O)c1cc2c(C(=O)C(=O)N(C)C)cn(C)c2cc1Cl` was tested, and the “activity change, negative = cytotoxicity” value was -0.114%.

Each compound was assayed on MCC-26 in the same assay as above. Details: MCC and control cell lines, CellTiter-Glo viability, 72 h; series mostly up to 46 µM; activity change, negative = cytotoxicity: at the top concentration.
In short: as §1
`CC(c1cc2ccccc2s1)N(O)C(N)=O` (centres undefined) was tested, and the Potency was “inactive”. With `Cc1ccnc(NS(=O)(=O)c2ccc(NC(=O)Nc3ccc(S(=O)(=O)Nc4nccc(C)n4)cc3)cc2)n1` the “activity change, negative = cytotoxicity” value was -9.75%. `CNC[C@H](O)c1cccc(O)c1` was tested, and the Potency was “inactive”. For `O=NN(CCCl)C(=O)NCCCl`, the Potency was “inactive”. For `S=C(NCc1ccc2c(c1)OCO2)N1CCN(c2ncnc3c2oc2ccccc23)CC1`, the “activity change, negative = cytotoxicity” value was -2.46% [at 92.7 µM]. With `O=C(Nc1ccc(F)c(C(F)(F)F)c1)Nc1nnc(-c2ccncc2)s1` the “activity change, negative = cytotoxicity” value was -19.1%. For `Cc1c(C)c2c(c(C)c1O)CCC(C)(COc1ccc(CC3SC(=O)NC3=O)cc1)O2` (centres undefined), the Potency was “inactive”. `COc1ccc(CCN2CCN(CCCc3ccccc3)CC2)cc1OC` was tested, and the “activity change, negative = cytotoxicity” value was -7.24%. With `Cc1[nH]c(=O)c(C#N)cc1-c1ccncc1` the Potency was “inactive”. In the case of `COc1cc(Nc2ncc3c(n2)-c2ccc(Cl)cc2C(c2c(F)cccc2OC)=NC3)ccc1C(=O)O`, the “activity change, negative = cytotoxicity” value is reported as -22%. `N=c1nc(N2CCCCC2)cc(N)n1O` was tested, and the Potency was “inactive”. For `CC(C[N+](C)(C)C)OC(N)=O` (centres undefined), the Potency was “inactive”. `c1ccc([C@H]2CN3CCSC3=N2)cc1` was tested, and the Potency was “inactive”. For `CCCCNc1cc(C(=O)O)cc(S(N)(=O)=O)c1Oc1ccccc1`, the Potency was “inactive”. In the case of `CC(C=CC1=C(C)CCCC1(C)C)=CC=CC(C)=CC(=O)O`, the Potency is reported as “inactive”. With `Cc1cn[nH]c1` the “activity change, negative = cytotoxicity” value was -0.581%. With `CC(C)OC(=O)C1=CN(C(=O)c2ccc(F)c(F)c2)CC(C)(C)c2c1[nH]c1ccccc21` the “activity change, negative = cytotoxicity” value was -19.9%. `CC(C)NCC(O)COc1ccc(COCCOC(C)C)cc1` (centres undefined) was tested, and the Potency was “inactive”. `COc1ccc([C@@H]2CC(=O)c3c(O)cc(O[C@@H]4O[C@H](CO[C@@H]5O[C@@H](C)[C@H](O)[C@@H](O)[C@@H]5O)[C@@H](O)[C@H](O)[C@@H]4O)cc3O2)cc1O` was tested, and the Potency was “inactive”. `CCOC(=O)C1=C[C@]2(CC)CCCN3CCc4c(n1c1ccccc41)[C@@H]32` was tested, and the Potency was “inactive”. For `CCc1ccc(CCOc2ccc(CC3SC(=O)NC3=O)cc2)nc1` (centres undefined), the Potency was “inactive”. With `NC(=O)c1cnccn1` the Potency was “inactive”. For `Cc1cnc(NC(=O)C2=C(O)c3ccccc3S(=O)(=O)N2C)s1`, the Potency was “inactive”. In the case of `O=C1CCC(N2C(=O)c3ccccc3C2=O)C(=O)N1` (centres undefined), the Potency is reported as “inactive”. With `COc1cc(F)c(F)c(Nc2ccc(I)cc2F)c1NS(=O)(=O)C1(C[C@H](O)CO)CC1` the “activity change, negative = cytotoxicity” value was -8.58%. For `Cc1cnc(Nc2ccc(OCCN3CCCC3)cc2)nc1Nc1cccc(S(=O)(=O)NC(C)(C)C)c1`, the “activity change, negative = cytotoxicity” value was -6.44%. `C[C@@H]1CN(Cc2ccc(F)cc2)[C@@H](C)CN1C(=O)c1cc2c(C(=O)C(=O)N(C)C)cn(C)c2cc1Cl` was tested, and the “activity change, negative = cytotoxicity” value was -3.28%.
